Bioassay records deposited in PubChem BioAssay by National Center for Advancing Translational Sciences (NCATS).
p53 reactivator – qHTS assay for re-activators of p53 using a Luc reporter | Potency, µM (series often up to 92.2 µM), for inactives: at the highest dose activity change, positive = activation, actives largely listed as activators | hit rate 0.063% among 320,000 | H1299 p53-A138V BP100-luciferase reporter, luminescence, 24 h; note: potency is the fitted concentration of half-maximal effect; % of control where 0% means no effect; nearly all actives have a fitted effect of over 45% in size
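H1299 (p53-null), stable ts p53-A138V + BP100-Luc; 1000 cells/well, Opti-MEM/10% FBS; cpd 4 pt, 1:5; 24 h, 37 deg C, 5% CO2; detection reagent 10 min RT; luminescence.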
CtBP-E1A blk – qHTS Assay for Inhibitors of the CtBP/E1A Interaction. activity change, % (no concentration beside the values). hit rate 0.49% among 340,000. AlphaScreen GST-E1A/His-CtBP binding, 1536-well; hits give low values. CtBP / adenovirus E1A interaction (AlphaScreen). AID 651724, 2012; in the data active = activity change below about -65%; inconclusive = mostly about -30% to -63%; note: % is set by controls: 0 for no effect and ±100 for the full control effect
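AlphaScreen with 125 nM GST-E1A and 125 nM His-CtBP (5X stocks) in Tris pH 8.0, 300 mM NaCl, BSA, Tween 20, TCEP. Compounds preincubated 2 h at 37 deg C, then glutathione donor/nickel acceptor beads added for 1 h at 37 deg C in dark.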
VP16 counter – VP16 counterscreen qHTS for inhibitors of ROR gamma transcriptional activity | Drosophila S2 Gal4-VP16 UAS-luciferase, luminescence, 20 h | Potency, µM (titrated, usually from 53.6 µM), for the others: top-dose activity, negative = inhibition, usual class: inhibitors | hit rate 3.5% among 310,000 | AID 2546, 2010;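 note: Gal4-VP16 expression switched on by copper sulfate through the metallothionein promoter; potency is the fitted concentration of half-maximal effect; % is set by controls: 0 for no effect and ±100 for the full control effect; nearly all actives have a fitted effect of over 50% in size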
Six1-Eya2 inh – qHTS Assay for Inhibitors of the Six1/Eya2 Interaction. Homeobox protein SIX1 (Homo sapiens) + Protein phosphatase EYA2 (Homo sapiens), …. AlphaScreen GST-Six1/His-Eya2 binding, biochemical; hits give low values. activity change, % (no concentration beside the values). hit rate 0.56% among 360,000. AID 651725, 2012; in the data active = activity change below about -65%; inconclusive = mostly about -30% to -63%; note: % is set by controls: 0 for no effect and ±100 for the full control effect
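Compounds are tested against tagged Six1 and Eya2 proteins bridged by glutathione donor and nickel acceptor beads; after a one-hour incubation at 37 °C without light, AlphaScreen emission is recorded.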
RORg inh – qHTS for inhibitors of ROR gamma transcriptional activity. Potency, µM (top dose mostly 53.6 µM), for inactives: at the top dose activity change, negative = inhibition, most hits filed as inhibitors. Drosophila S2 Gal4-RORgamma UAS-luciferase reporter, 20 h. hit rate 5.4% among 310,000. AID 2551, 2010; note: potency is the fitted concentration of half-maximal effect; % is set by controls: 0 for no effect and ±100 for the full control effect; nearly all actives have a fitted effect of over 60% in size
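ROR gamma transcriptional activity was tracked as Gal4-UAS luciferase output in stably transfected Drosophila Schneider cells, with compound added 1 hr before 700 uM copper sulfate induction and a 20 hr ambient-temperature incubation.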
The depositor's hits bear a star; ? = inconclusive; · = no result given; ! = not active in a repeat; [ ] = another dose, or the depositor's remark. Most compounds without a hit are left out; they make up all but 5.4% or so of the library. Unless noted, calls come from the whole dose curve; as a rule, active = well fitted curve in the direction sought with a large enough effect; inconclusive = small, poorly fitted or top-dose-only effect, or another doubt; inactive = no such curve, though single readings can be large; an effect the other way counts as inactive or inconclusive.

SMILES	p53 reactivator	CtBP-E1A blk	VP16 counter	Six1-Eya2 inh	RORg inh
CC(C)(C)c1ccc(S(=O)(=O)/C=C\C#N)cc1	·	·	0.794µM*	·	0.631µM*
Cc1ccc(OCCn2c(C)nc3ccccc32)cc1	·	4.2	?	-1.2	-12.3%[1.91 µM]
Oc1c(I)cc(I)c2cccnc12	-3.7%	-73.0*	4.47µM*	-66.6*	2.51µM*
C=CCN(CC=C)C(=O)C(=O)c1ccn(-c2c(C)csc2C(=O)OC)c1	-3.5%	·	-1.6%	9.0	2.6%
O=C(Nc1ccccc1F)Nc1cc(S(=O)(=O)N2CCOCC2)ccc1N1CCCC1	5.2%	?	14.4%	-2.9	20.8%
COc1cccc2oc3ccc(C#Cc4ccccn4)cc3c(=O)c12	·	6.2	?	-3.4	?
O=c1c2ccccc2nc(-c2ccc([N+](=O)[O-])cc2)n1O	-7.3%	8.9	3.98µM*	4.1	4.4%
Cc1cc(C)cc(NC(=O)/C=C/c2ccc([N+](=O)[O-])s2)c1	?	2.9	-12.2%	2.2	0.4%
Cc1cc[n+](C2=C([O-])c3ccccc3C(=O)/C2=N\S(=O)(=O)c2cccs2)cc1C	-26.5%	-12.0	11.2µM*	-0.5	15.8µM*
O=C(N/N=C/c1ccoc1)c1cccc([N+](=O)[O-])c1	28.9%	0.5	?	0.7	11.2µM*
S=C1NC(c2ccccc2)=NCN1c1ccccc1	5.5%	-0.2	0.8%	1.2	10µM*
Cc1ccc(C(=O)NC(=S)Nc2cccc(NC(=O)c3ccccc3Cl)c2)cc1[N+](=O)[O-]	5.9%	-11.1	3.98µM*	-5.0	5.62µM*
CC(C)OCCCNC(=O)c1ccc(Br)cc1	4.6%	-1.7	?	-1.9	8.7%
C(=N\Nc1nc2ccccc2[nH]1)/c1ccncc1	24.6%	-2.4	?	-9.9	15.4%
O=C(Nc1ccccc1)N1CCCC2(CCN(C(=O)c3cccc(F)c3)CC2)C1	·	·	-4.6%	·	-6.3%
Cc1cc(C)n(-c2ccc(C(=O)Nc3ccc(S(=O)(=O)NCc4ccco4)cc3)cc2)n1	-7.6%	?	15.8µM*	?	?
O=C(CSc1ncccn1)N1CCc2ccccc2C1	0.8%	·	2.7%	6.9	-8.8%
CC(C)c1ccc(/C=C/C(=O)NC2CCCCC2)cc1	23.2%	8.5	-15.5%	5.6	?
CCOC(=O)c1c(C)[nH]c(=S)c(C#N)c1-c1ccc(OC)cc1	-6.2%	6.6	?	-2.5	12.6µM*
Cc1ccccc1NC(=O)N1CCCC(c2nc(-c3ccc(C(C)C)cc3)no2)C1 (configuration not stated)	44.7µM*	7.1	?	-2.1	30.0%
CCOC(=O)/C(=C/Nc1ccc(F)cc1)[N+](=O)[O-]	0.0%	·	-0.6%	-27.0	-29.4%
O=C1C[C@H](c2ccccc2)Oc2cc(O)cc(O)c21	·	·	-1.4%	·	8.0%
NNc1nncc2ccccc12	·	·	?	·	7.08µM*!
CC1SC(=S)N(c2ccc(N(C)C)cc2)C1=O (configuration not stated)	2.2%	0.0	12.6µM*	15.6	11.2µM*
COc1ccc(-c2nc3ccccc3[nH]2)cc1	8.1%	13.9	8.91µM*	1.8	7.94µM*
CSc1ccccc1C(=O)Nc1ccc2c(c1)OCCO2	·	6.0	28.4%	-2.5	1.8%
Cc1ccc(-c2nc(CS(=O)CC(=O)NCc3ccc(F)cc3)c(C)o2)cc1 (configuration not stated)	-0.6%	·	1.8%	-9.9	11.2µM*
O=C(c1ccc(CS(=O)c2ccccc2Cl)o1)N1CCN(c2ccccn2)CC1 (configuration not stated)	-2.8%	·	-0.2%	-1.8	0.9%
